From PubChem BioAssay (NCI)
Compounds without any hit were thinned out: in the full panel of roughly 79,000, 15% have a hit. A number with no mark means an inactive call. Active and inactive are the calls of the source. No stated cut-off is given here; in the data, active means growth inhibition above about 70%; inactive means the rest.

How the values were obtained:
[1] = NCI Yeast Anticancer Drug Screen. Data for the rad50 strain (AID 155);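 further: 0% = growth of vehicle-only cultures of the same strain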; settings: S. cerevisiae rad50 strain growth inhibition, hits give high values
Procedure, shortened: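 Readout: growth inhibition relative to vehicle-treated cultures. Compound exposure was carried out in a genetically defined yeast strain deficient in DNA damage repair.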

[2] = NCI Yeast Anticancer Drug Screen. Data for the mec2-1 strain (AID 157); settings: S. cerevisiae mec2-1 strain, hits give high values
Procedure, shortened: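 Vehicle-treated cultures served as reference for growth inhibition of compound-exposed mec2-1 yeast.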

[3] = NCI Yeast Anticancer Drug Screen. Data for the sgs1 mgt1 strain (AID 161);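 further: 0% = growth of cultures given vehicle only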; settings: S. cerevisiae sgs1 mgt1 strain, hits give high values
Procedure, shortened: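 Mutant yeast exposed to compound; growth scored against vehicle-only wells.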

[4] = NCI Yeast Anticancer Drug Screen. Data for the cln2 rad14 strain (AID 165);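 further: 0% = growth equal to vehicle treated cultures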; settings: S. cerevisiae cln2 rad14 strain, hits give high values
Procedure, shortened: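 Each compound was tested on cln2 rad14 yeast. Inhibition of growth was calculated against vehicle-exposed controls.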

[5] = NCI Yeast Anticancer Drug Screen. Data for the bub3 strain (AID 167); settings: S. cerevisiae bub3 mutant strain, hits give high values
Procedure, shortened: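 Readout: yeast growth inhibition, expressed relative to vehicle-only wells. The test organism is a mutant strain from a panel with lesions in DNA repair or checkpoint genes.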

[6] = NCI Yeast Anticancer Drug Screen. Data for the mlh1 rad18 strain (AID 175); settings: S. cerevisiae mlh1 rad18 strain growth inhibition, hits give high values
Procedure, shortened: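 Vehicle-treated cultures served as the reference for growth inhibition in a yeast strain carrying DNA damage repair alterations exposed to each compound.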

[7] = at 5.0 µM (retest, dose inferred, filed as 0.5)
[8] = at 50.0 µM (retest, dose inferred, filed as 5.0)

Row | Compound | growth inhibition [1, 7] | growth inhibition [1, 8] | growth inhibition ([1]; at 50.0 µM) | growth inhibition [2, 7] | growth inhibition [2, 8] | growth inhibition ([2]; at 50.0 µM) | growth inhibition [3, 7] | growth inhibition [3, 8] | growth inhibition ([3]; at 50.0 µM) | growth inhibition [4, 7] | growth inhibition [4, 8] | growth inhibition ([4]; at 50.0 µM) | growth inhibition [5, 7] | growth inhibition [5, 8] | growth inhibition ([5]; at 50.0 µM) | growth inhibition [6, 7] | growth inhibition [6, 8] | growth inhibition ([6]; at 50.0 µM)
1 | CC1C(=O)OCC1(C)O (stereo unspecified) | 1% | -2% | -15.2% | 1% | 0% | -11.7% | -4% | 0% | -5.55% | 1% | 0% | 0.75% | 2% | 2% | 46% | 4% | 3% | -21.6%
2 | CC[N-]c1nnnn1CC.[Au+].c1ccc([PH+](c2ccccc2)c2ccccc2)cc1 | 99% (active) | 98% (active) | 97.8% (active) | 99% (active) | 98% (active) | 98.4% (active) | 99% (active) | 98% (active) | 97.7% (active) | 97% (active) | 96% (active) | 97.2% (active) | 99% (active) | 98% (active) | 97.8% (active) | 99% (active) | 97% (active) | 97.2% (active)
3 | CC(O[Si](c1ccccc1)(c1ccccc1)C(C)(C)C)[C@H](NC(=O)OC(C)(C)C)C(=O)O (stereo partly specified) | -13% | 58% | 86% (active) | -4% | 97% (active) | 86.3% (active) | 13% | 47% | 88% (active) | -15% | 98% (active) | 89.6% (active) | -9% | 95% (active) | 55.5% | 1% | 68% | 92.9% (active)
4 | CC(Br)c1ccccc1 (stereo unspecified) | 1% | 17% | 50.2% | 1% | 10% | 26.6% | 2% | 14% | 40.6% | 3% | 7% | -2.05% | 6% | 42% | 65.8% | 5% | 21% | 79.6% (active)
5 | CCC[CH2][Sn]1([CH2]CCC)[O]C(=O)C(C(C)C)N=Cc2ccccc2[O]1 (stereo unspecified) | 15% | 15% | 89.8% (active) | 17% | 17% | 93% (active) | 12% | 12% | 90.8% (active) | 7% | 7% | 91.6% (active) | -4% | -4% | 90.8% (active) | -2% | -2% | 88.5% (active)
6 | CCC[CH2][Sn]1([CH2]CCC)[O]CC(CN2CCCC2)[O]1 (stereo unspecified) | 30% | 96% (active) | 83.8% (active) | 28% | 98% (active) | 87.3% (active) | 46% | 97% (active) | 84.2% (active) | 26% | 95% (active) | 82.3% (active) | 36% | 97% (active) | 86.9% (active) | 48% | 97% (active) | 82.2% (active)
7 | O=C(CCl)Nc1cccc(Cl)c1 | 3% | 80% (active) | 92.4% (active) | 2% | 50% | 89.5% (active) | 1% | 68% | 87.5% (active) | 2% | 33% | 67.8% | 10% | 78% (active) | 94.4% (active) | 2% | 78% (active) | 95% (active)
8 | COC1NC(=O)NC(=O)C1=[N+]=[N-] (stereo unspecified) | -152% | -50% | 31.6% | -44% | -39% | 9.25% | -60% | -33% | 1.3% | -54% | -55% | 27.6% | -58% | -55% | -17.7% | -120% | -136% | 21.9%
9 | O=[N+]([O-])c1cccc(N=Cc2ccc(N(CCCl)CCCl)cc2)c1 | 4% | 53% | 66% | 2% | 64% | 21.9% | 3% | 63% | 44.4% | 2% | 54% | 26.1% | 3% | 74% (active) | 8% | 7% | 74% (active) | 60%
10 | O=C(O)Cc1ccc2c(c1)OCO2.[Ag] | 99% (active) | 93% (active) | 96% (active) | 99% (active) | 95% (active) | 97% (active) | 99% (active) | 94% (active) | 96.6% (active) | 99% (active) | 94% (active) | 90.2% (active) | 99% (active) | 93% (active) | 93.3% (active) | 99% (active) | 93% (active) | 94.4% (active)
11 | CCOC(=O)C1CC12c1ccccc1-c1ccccc12 (stereo unspecified) | 2% | 23% | 73.5% (active) | -6% | 29% | 52.9% | -23% | 48% | 67.2% | -6% | -5% | 19.8% | 1% | 4% | 14.9% | -1% | 41% | 69.5%
12 | COc1ccc(CNCCc2ccc(O)c(OC)c2)cc1O | 1% | 0% | 31.4% | 1% | 3% | -2.8% | 4% | 7% | -0.55% | -5% | 5% | -6.35% | -3% | -3% | 8.7% | -1% | 8% | -4.45%
